Data on eleven compounds can be found in PubChem BioAssay (NCATS).

Assay [1] can be described thus: High-throughput drug toxicity screening in the BPDCN cell line Gen2.2 (AID 1224824; call rule not given here;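 further: cells exposed to compounds for 48 h before reading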). As to conditions: Gen2.2 BPDCN cells; at 45.8 µM (top of the series) unless noted. In a few lines:
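CellTiter-Glo luminescence after 48 h compound exposure of Gen2.2 cells; percent activity set with DMSO as 100% and bortezomib (9.2 uM final) as 0%. Cells seeded at 500 per well, RPMI + 10% FBS, 37 °C.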

A short description of assay [2]: High-throughput drug toxicity screening in the BPDCN cell line Cal-1 (AID 1224825; call rule not given here). Conditions: Cal-1 BPDCN cell viability, qHTS; at 45.8 µM (top of the series) unless noted. The essentials:
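CellTiter-Glo luminescence after 48 h compound exposure; percent activity scaled with DMSO as 100% and bortezomib (9.2 uM final) as 0%. Cal-1 cells seeded at 500/well in RPMI, 10% FBS, no phenol red.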
On the technique in general: qHTS replaces the single test concentration by a dilution series.

A short description of assay [3]: qHTS assay for measurement of the activity of small molecule inhibitors on Zika virus induced Caspase-3 activity in human iPSC derived neural progenitor cells (hNPCs) (AID 1224857). Further: % of control where 0% means no effect; nearly all actives have a fitted effect of over 65% in size. The essentials:
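Percent inhibition of virus-induced caspase-3/7 luminescence (Caspase-Glo), scaled between uninfected cells and Zika-infected cells. hNPCs received compound 1 hr before ZIKV at 2 FFU/cell, with 6 hours infection at 37 C.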

Assay [4] in a line: qHTS assay for measurement of the activity of small molecule inhibitors on Zika virus induced Caspase-3 activity in human astrocytoma cells (AID 1224859).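 Further: plate controls were ZIKV-infected untreated cells for no effect and uninfected cells for full effect.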 In a few lines:
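Luminescent caspase-3/7 read-out (30 min reagent, room temperature) in human SNB-19 cells infected 6 h with ZIKV (2 FFU/cell) after 1 h compound pre-incubation; Data were normalised to uninfected and infected wells.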

Assay [5] is described as follows: qHTS Screen of the MIPE 4.0 Collection Against Ewings Sarcoma (TC71) (AID 1259253). Further: nearly all actives have a fitted effect of over 40% in size. Further: potency means the concentration at half of the fitted maximal effect. The essentials: (§1)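 Log-phase cells in RPMI with 5% FBS attached for 4 h, then received compounds as a titration for 48 h at 37C, 5% CO2. Viability was read by CellTiter-Glo luminescence and normalized to DMSO and no-cell wells.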
Assay [6] can be described thus: qHTS Screen of the MIPE 4.0 Collection Against Ewings Sarcoma (TC32) (AID 1259256). Further: nearly all actives have a fitted effect of over 45% in size. Further: potency means the concentration at half of the fitted maximal effect. The essentials:
as §1

The nature of assay [7]: P-glycoprotein substrates identified in KB-8-5-11 adenocarcinoma cell line, qHTS therapeutic library screen (AID 1346987). Further: nearly all actives have a fitted effect of over 65% in size. Further: potency means the concentration at half of the fitted maximal effect. In a few lines: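 Luminescence from CellTiter-Glo, read 5 min after addition, quantified survival of KB-8-5-11 (P-gp-overexpressing) cells exposed to compounds for 72 h. AC50 was derived from concentration-response curves.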
The target in assay [8] is Atrial natriuretic peptide receptor 1 (Homo sapiens) (UniProt P16066). Briefly: Natriuretic polypeptide receptor (hNpr1) antagonism - Pilot screen (AID 1347049; calls by dose curve;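 further: agonist-evoked cGMP luminescence read 20 min after hNppA addition; on the % scale 0 is the no-effect control and ±100 the full control effect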). In a few lines:
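cGMP-sensor HEK293/hNpr1 cells, 1500/well, plated overnight at 37C. 2% GloSensor reagent, 2 h RT. Compound (23 nL pin transfer) 30 min RT, baseline luminescence pre-read. 0.1 nM hNppA, 20 min RT, post-read.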

Assay [9] addresses Atrial natriuretic peptide receptor 2 (Homo sapiens) (UniProt P20594). Briefly: Natriuretic polypeptide receptor (hNpr2) antagonism - Pilot subtype selectivity assay (AID 1347050; calls by dose curve; further: on the % scale 0 is the no-effect control and ±100 the full control effect). The essentials: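 Luminescence from a genetically encoded cGMP luciferase biosensor in hNpr2-expressing HEK293 cells is read before and 20 min after adding 1 nM hNppC. Test compounds, in interplate 1:5 titrations, are added 30-50 min ahead of the agonist.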

The nature of assay [10]: qHTS Screen of the MIPE 4.0 Collection Against Ewings Sarcoma (EW8) (AID 1259255). Further: nearly all actives have a fitted effect of over 35% in size. Further: potency means the concentration at half of the fitted maximal effect.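 On viability: 100% = DMSO-treated cells and 0% = medium-only wells without cells.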 In a few lines: as §1
The nature of assay [11]: qHTS assay to identify small molecule inhibitors of chordoma cells - UCH-1 (AID 1259355). Further: nearly all actives have a fitted effect of over 55% in size. Further: potency means the concentration at half of the fitted maximal effect. The essentials: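 Screening used approved and investigational drugs in 15-point titration against 800 seeded cells per well. A fixed combination of auranofin with camptothecin, doxorubicin, rubitecan and topotecan followed compound addition, and growth was scored by CellTiter-Glo after 48hr.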

Assay [12] in a line: qHTS Screen of the MIPE 4.0 Collection Against Ewings Sarcoma (RDES) (AID 1259252).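 Further: 100% = DMSO-treated cells and 0% = medium-only wells without cells; nearly all actives have a fitted effect of over 35% in size.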 In a few lines:
as §1

The nature of assay [13]: qHTS assay to identify small molecule inhibitors of chordoma cells - UCH-2 (AID 1259356). Further: potency means the concentration at half of the fitted maximal effect.
Assay [14] is described as follows: P-glycoprotein substrates identified in KB-3-1 adenocarcinoma cell line, qHTS therapeutic library screen (AID 1346986). Further: nearly all actives have a fitted effect of over 60% in size. As to conditions: KB-3-1 parental cells viability, CellTiter-Glo, 72 h; at 44.5 µM (top of the series). In a few lines:
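In 1536-well format, 500 cells/well received pinned compound titrations and were incubated 72 h, 5% CO2. Viability was read by CellTiter-Glo; cytotoxic if AC50 < 10 uM and efficacy >50%.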

Each structure is given as a SMILES string. Where “and” joins values, the source holds several entries; their conditions need not be identical. Equal values may be shown once. Records with an inconclusive call do not appear. The source holds several records for some structures; these can differ, active in one and inactive in another. Calls of active or inactive are those of the source. Unless noted, the call rests on the fitted dose curve; in most records, active means well fitted curve in the direction sought with a large enough effect; inconclusive means small, poorly fitted or top-dose-only effect, or another doubt; inactive means no such curve, though single readings can be large; an effect the other way counts as inactive or inconclusive.

Sequence of Atrial natriuretic peptide receptor 2 (Homo sapiens) (P20594 whole entry, looked up): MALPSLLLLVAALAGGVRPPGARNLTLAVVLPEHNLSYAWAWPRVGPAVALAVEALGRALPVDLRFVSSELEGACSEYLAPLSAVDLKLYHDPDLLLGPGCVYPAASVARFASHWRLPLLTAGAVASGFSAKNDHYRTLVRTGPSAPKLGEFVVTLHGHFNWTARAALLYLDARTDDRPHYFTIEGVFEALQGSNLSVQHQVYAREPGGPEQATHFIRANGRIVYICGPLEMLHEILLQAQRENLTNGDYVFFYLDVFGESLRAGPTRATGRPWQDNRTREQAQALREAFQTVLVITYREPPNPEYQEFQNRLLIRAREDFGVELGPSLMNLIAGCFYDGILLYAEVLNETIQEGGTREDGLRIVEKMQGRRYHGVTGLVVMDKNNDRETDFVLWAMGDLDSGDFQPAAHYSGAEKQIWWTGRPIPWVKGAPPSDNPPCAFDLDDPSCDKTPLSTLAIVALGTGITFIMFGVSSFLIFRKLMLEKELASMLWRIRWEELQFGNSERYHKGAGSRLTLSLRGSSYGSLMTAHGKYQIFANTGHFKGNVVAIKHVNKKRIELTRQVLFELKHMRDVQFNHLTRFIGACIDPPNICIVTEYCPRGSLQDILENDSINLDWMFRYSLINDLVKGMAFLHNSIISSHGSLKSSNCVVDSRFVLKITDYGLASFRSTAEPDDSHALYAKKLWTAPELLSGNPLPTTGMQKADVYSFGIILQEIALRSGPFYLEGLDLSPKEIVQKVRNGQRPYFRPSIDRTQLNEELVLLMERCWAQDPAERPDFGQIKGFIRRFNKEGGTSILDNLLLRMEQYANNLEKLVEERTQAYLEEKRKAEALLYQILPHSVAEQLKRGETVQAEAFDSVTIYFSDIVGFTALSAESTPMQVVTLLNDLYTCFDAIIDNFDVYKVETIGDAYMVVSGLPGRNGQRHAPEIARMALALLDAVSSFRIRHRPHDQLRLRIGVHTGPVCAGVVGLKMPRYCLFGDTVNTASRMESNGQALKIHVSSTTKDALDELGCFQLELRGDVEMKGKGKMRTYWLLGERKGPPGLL
Sequence of Atrial natriuretic peptide receptor 1 (Homo sapiens) (P16066 whole entry, looked up): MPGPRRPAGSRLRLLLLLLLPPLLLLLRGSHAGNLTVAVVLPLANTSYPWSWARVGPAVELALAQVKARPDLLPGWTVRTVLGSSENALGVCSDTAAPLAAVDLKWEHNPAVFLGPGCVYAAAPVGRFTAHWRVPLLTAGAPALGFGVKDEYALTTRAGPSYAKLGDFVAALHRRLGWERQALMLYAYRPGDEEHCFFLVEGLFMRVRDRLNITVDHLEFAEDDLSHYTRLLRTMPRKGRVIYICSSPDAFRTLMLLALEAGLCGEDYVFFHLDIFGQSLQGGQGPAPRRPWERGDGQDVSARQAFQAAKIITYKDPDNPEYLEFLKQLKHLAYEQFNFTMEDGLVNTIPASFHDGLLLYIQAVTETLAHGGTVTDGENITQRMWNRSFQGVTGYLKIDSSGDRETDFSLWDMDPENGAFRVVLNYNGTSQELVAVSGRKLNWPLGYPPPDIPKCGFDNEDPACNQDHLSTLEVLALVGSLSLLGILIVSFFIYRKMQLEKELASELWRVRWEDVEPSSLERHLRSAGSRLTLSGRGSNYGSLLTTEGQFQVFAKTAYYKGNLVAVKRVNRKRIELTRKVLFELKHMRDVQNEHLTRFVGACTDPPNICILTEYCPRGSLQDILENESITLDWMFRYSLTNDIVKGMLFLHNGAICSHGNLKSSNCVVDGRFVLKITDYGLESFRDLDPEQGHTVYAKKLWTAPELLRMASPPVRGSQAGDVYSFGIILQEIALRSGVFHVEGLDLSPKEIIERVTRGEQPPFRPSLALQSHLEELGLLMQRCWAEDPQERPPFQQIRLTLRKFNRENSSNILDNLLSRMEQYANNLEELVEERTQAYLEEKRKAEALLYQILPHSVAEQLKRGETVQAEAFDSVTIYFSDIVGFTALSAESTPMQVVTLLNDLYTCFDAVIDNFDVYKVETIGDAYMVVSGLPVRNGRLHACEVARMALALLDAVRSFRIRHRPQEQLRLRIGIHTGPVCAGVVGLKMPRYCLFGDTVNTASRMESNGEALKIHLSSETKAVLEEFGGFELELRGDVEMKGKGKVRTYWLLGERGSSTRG

On to `COc1cc2ncnc(Nc3cccc(Cl)c3)c2cc1OC`, for which the cell viability, % of control (lower = more cytotoxic) in assay [1] was 115%. In assay [2], the viability (% of control) came out at 39.5%. Besides, the Potency result in assay [3], in [4], in assay [8] and in assay [9] was “inactive” in each case. In addition, the Potency in [5] was 4.18 µM (active); in assay [6], 16.6 µM (active); in assay [7], 8.33 µM (active) and 16.4 µM (active).
In the case of `Cc1onc(-c2ccccc2Cl)c1C(=O)N[C@@H]1C(=O)N2[C@@H]1SC(C)(C)[C@@H]2C(=O)O`, the cell viability, % of control (lower = more cytotoxic) in assay [1] was 168%. In [2], the viability (% of control) amounted to 97.4%. For the same compound, the Potency entry in [3], in [4], in [5], in [10], in assay [6] and in assay [11] was “inactive” each time.
Turning to `NS(=O)(=O)c1cc2c(cc1Cl)NC(C(Cl)Cl)NS2(=O)=O` (centres undefined), the cell viability, % of control (lower = more cytotoxic) in [1] was 43.4%. Moreover, the viability (% of control) in [2] was 94.1%. The Potency result in assay [4], in assay [12], in [5], in assay [10], in assay [6] and in [11] was “inactive” each time. The Potency result in assay [13] and in assay [7] was “inactive” throughout. Besides, the result in assay [14] was inactive.
Regarding `CCc1c2c(nc3ccc(OC(=O)N4CCC(N5CCCCC5)CC4)cc13)-c1cc3c(c(=O)n1C2)COC(=O)[C@]3(O)CC`, the cell viability, % of control (lower = more cytotoxic) in [1] came to 21.9%. For the same compound, the viability (% of control) in [2] was determined as 8.86%. The Potency entry in [3], in assay [4], in assay [6], in assay [11] and in assay [7] was “inactive” each time. Also, the Potency in [5] is 0.332 µM (active); in assay [10], 0.469 µM (active).
With `COc1cc(NS(=O)(=O)c2ccc(N)cc2)nc(OC)n1`, the cell viability, % of control (lower = more cytotoxic) in assay [1] stood at 129%. Also, the viability (% of control) in [2] amounted to 104%. Also, the Potency entry in assay [4], in assay [12], in assay [5], in assay [10], in assay [6] and in assay [11] was “inactive” each time. Also, the Potency result in assay [13] and in [7] was “inactive” in each case. Besides, the outcome in assay [14] was inactive.
As to `CO[C@@]12[C@H](COC(N)=O)C3=C(C(=O)C(C)=C(N)C3=O)N1C[C@@H]1N[C@@H]12`, in [1], the cell viability, % of control (lower = more cytotoxic) came to 2.55%. Besides, the viability (% of control) in assay [2] turned out to be 2.42%. The Potency result in assay [3] and in [4] was “inactive” each time. For the same compound, the Potency is 0.0662 µM (active) in assay [10]; 0.0037 µM (active) in [6]; 17.8 µM (active) in assay [11]; “inactive and 16.6 µM (active)” in assay [7].
With `Oc1c(Cl)cc(Cl)c2cccnc12`, the cell viability, % of control (lower = more cytotoxic) in [1] is 10.5%. Also, in assay [2], the viability (% of control) turned out to be 9.09%. Besides, the Potency entry in [3] and in assay [4] was “inactive” each time. In addition, the Potency in assay [5] was 10.5 µM (active); in assay [10] it was 8.33 µM (active); in assay [6], 7.43 µM (active); in assay [13], 23.1 µM (active); in [7] it was 1.46 µM (active).
Regarding `Nc1ccc(S(=O)(=O)Nc2ccccn2)cc1`, the cell viability, % of control (lower = more cytotoxic) in assay [1] was found to be 123%. The viability (% of control) in assay [2] was 112%. In addition, the Potency entry in [3], in assay [4], in [5], in assay [10] and in assay [6] was “inactive” throughout.
On to `CC1CC2C3CCC4=CC(=O)C=C[C@]4(C)[C@@]3(F)[C@@H](O)C[C@]2(C)[C@@]1(O)C(=O)CO` (some centres undefined), for which the cell viability, % of control (lower = more cytotoxic) in [1] was 115%. Also, in assay [2], the viability (% of control) came out at 56.6%. Further, the Potency result in [3], in [4], in assay [10], in [6], in assay [7] and in [8] was “inactive” throughout. Besides, the Potency entry in assay [9] was “inactive”.
For `NC(=O)N1c2ccccc2CC(=O)c2ccccc21`, the cell viability, % of control (lower = more cytotoxic) in [1] was 104%. In assay [2], the viability (% of control) is 112%. For the same compound, the Potency result in [3], in assay [4], in [5], in assay [10], in assay [6] and in [11] was “inactive” in each case. For the same compound, the Potency entry in assay [13] and in assay [7] was “inactive” in each case.
For the compound `COC(=O)Nc1nc2ccc(Sc3ccccc3)cc2[nH]1`, the cell viability, % of control (lower = more cytotoxic) in assay [1] stood at 61%. Further, the viability (% of control) in assay [2] stood at 18.7%. The Potency entry in [3], in assay [4] and in assay [13] was “inactive” in each case. The Potency in assay [10] is 1.32 µM (active); in assay [6], 1.18 µM (active); in [7] it was 495 nM (active) and 1.18 µM (active).
